Measurements: PubChem BioAssay (NCATS)
Records with an inconclusive call do not appear. Active and inactive are the calls of the source. Calls come from the whole dose curve; as a rule, active = well fitted curve in the direction sought with a large enough effect; inconclusive = small, poorly fitted or top-dose-only effect, or another doubt; inactive = no such curve, though single readings can be large; an effect the other way counts as inactive or inconclusive.

Experiments:
[1] = test system: Zika virus NS2B-NS3 protease (linked construct); assay: Primary screen NINDS Rhodamine qHTS for Zika virus inhibitors (AID 1347160); note: % is set by controls: 0 for no effect and ±100 for the full control effect; nearly all actives have a fitted effect of over 55% in size
Summary of the method: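 Aprotinin served as in-plate control. Conditions: 25 nM linked NS2B-NS3, pH 8.0 Tris buffer, titrated compounds, 15 min preincubation and 15 min reaction with 1.5 microM Rhod110 substrate at room temperature.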

[2] = target: Calcium and integrin-binding protein 1 (Homo sapiens) (UniProt Q99828); assay: Primary qHTS for Identification of Calcium Integrin Binding Protein 1 (CIB1) Competitor (AID 1508620);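 note: GST tagged CIB1 binding a fluorescein labelled alphaIIb integrin peptide tracer; top concentration of the series differs between compounds; % is set by controls: 0 for no effect and ±100 for the full control effect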
Summary of the method: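 CIB1-GST (1 uM final) and compound incubated 15 min at room temperature before adding FITC-alphaIIb peptide tracer (100 nM final). Competition for binding read by fluorescence polarization (ex 480, em 540) after another 15 min at room temperature.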

[3] = Primary qHTS for inhibitors of nuclear receptor binding SET domain protein 2 (NSD2) in an isogenic RCH-ACV NSD2 p.E1099K mutant (9B) (AID 1645876); note: nearly all actives have a fitted effect of over 70% in size
[4] = target: Glutathione peroxidase 1 (Homo sapiens) (UniProt P07203); assay: Primary qHTS Assay for Inhibitors of Recombinant Selenoprotein Glutathione Peroxidase 1 (GPX1) (AID 1845191); note: nearly all actives have a fitted effect of over 65% in size
Summary of the method: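 NADPH consumption tracked by fluorescence at 340/450 nm between t=0 and t=15 min, room temperature. Final mix: 10 nM GPX1, 100 nM glutathione reductase, 1 mM GSH, 0.5 mM NADPH, 0.5 mM cumene hydroperoxide, 0.01% BSA; 30 min compound–enzyme preincubation.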

[5] = target: Luciferin 4-monooxygenase (Photinus pyralis) (UniProt P08659); assay: Primary firefly luciferase (FLuc) qHTS assay for identification of artifact compounds. (AID 1845220); details: outcome: dose series up to 54.1 µM unless noted; note: nearly all actives have a fitted effect of over 60% in size
Summary of the method: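 FLuc 10 nM; luciferin 10 uM; ATP 10 uM; Tris-acetate pH 7.6, Mg-acetate 10 mM; 15 min RT preincubation; 5 min reaction; luminescence.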

[6] = Primary fluorescence-based thiol-reactive (MSTI) qHTS assay for identification of artifact compounds. (AID 1845221); note: nearly all actives have a fitted effect of over 65% in size; note: potency is the fitted concentration of half-maximal effect
Summary of the method: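 First, 4 uM MSTI in 2% DMSO/PBS pH 7.4 was dispensed; next, compounds were added; then plates sat 1 h at room temperature without light. Finally, emission at 598 nm was recorded.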

[7] = test system: Nanoluciferase (engineered Oplophorus gracilirostris luciferase); assay: Primary Nanoluciferase (NLuc) qHTS assay for identification of artifact compounds. (AID 1845222);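 note: NLuc secreted into diluted conditioned medium of S16 cells; 0% = DMSO and -100% = no enzyme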
Summary of the method: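 NLuc from S16 cell medium (1:55) plus test compounds, 15 min, room temperature. Luminescence after Nano-Glo (1:100) addition, 5 min.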

CRL-7250 = normal cell line; assay: Cytotoxic Profiling of Annotated Libraries Using Quantitative High-Throughput Screening (AID 1296008); details: Five cell lines viability, CellTiter-Glo ATP luminescence, 48-72 h; max response: stronger effect = lower value; note: nearly all actives have a fitted effect of over 60% in size; note: potency is the fitted concentration of half-maximal effect; for max response: % is set by controls: 0 for no effect and ±100 for the full control effect
Summary of the method: (§1)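 Cytotoxicity was measured as CellTiter-Glo ATP luminescence, read after 10 min at room temperature. Compound treatment of the cells lasted 48 or 72 hr at 37 degrees Celsius in a qHTS format.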

HEK293 = assay: as above; details: Five cell lines viability, CellTiter-Glo ATP luminescence, 48-72 h; max response: stronger effect = lower value
Summary of the method: as §1

HaCat = assay: as above; details: Five cell lines viability, CellTiter-Glo ATP luminescence, 48-72 h; max response: stronger effect = lower value
Summary of the method: as §1

KB-3-1 = assay: as above; details: Five cell lines viability, CellTiter-Glo ATP luminescence, 48-72 h; max response: stronger effect = lower value
Summary of the method: as §1

C33A = assay: Primary qHTS to identify gynecologic anti-cancer compounds using libraries of approved drugs and bioactive compounds (AID 1345084); details: Gynecologic cancer cell panel viability, ATPlite luminescence, 48 h; series mostly up to 57.5 µM; note: % is set by controls: 0 for no effect and ±100 for the full control effect; nearly all actives have a fitted effect of over 55% in size
Summary of the method: (§2)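 48 h compound exposure at 37 C, 5% CO2; five-point qHTS. ATPlite luminescence readout of cell ATP.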

CASKI = assay: as above; details: Gynecologic cancer cell panel viability, ATPlite luminescence, 48 h; series mostly up to 57.5 µM
Summary of the method: as §2

Es-2 = assay: as above; details: Gynecologic cancer cell panel viability, ATPlite luminescence, 48 h; series mostly up to 57.5 µM
Summary of the method: as §2

Hek293T = assay: as above; details: Gynecologic cancer cell panel viability, ATPlite luminescence, 48 h, control line for the selectivity index; series mostly up to 57.5 µM
Summary of the method: as §2

OV90 = assay: as above; details: Gynecologic cancer cell panel viability, ATPlite luminescence, 48 h; series mostly up to 57.5 µM
Summary of the method: as §2

PA-1 = assay: as above; details: Gynecologic cancer cell panel viability, ATPlite luminescence, 48 h; series mostly up to 57.5 µM
Summary of the method: as §2

Tov-21-G = assay: as above; details: Gynecologic cancer cell panel viability, ATPlite luminescence, 48 h; series mostly up to 57.5 µM
Summary of the method: as §2

Tov112D = assay: as above; details: Gynecologic cancer cell panel viability, ATPlite luminescence, 48 h; series mostly up to 57.5 µM
Summary of the method: as §2

[8] = target: Phospholipid hydroperoxide glutathione peroxidase GPX4 (Homo sapiens) (UniProt P36969); assay: Primary qHTS Assay for Inhibitors of Recombinant Selenoprotein Glutathione Peroxidase 4 (GPX4) (AID 1845192); note: nearly all actives have a fitted effect of over 65% in size
Summary of the method: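 NADPH consumption followed by fluorescence at 340/450 nm, t=0 and after 15 min at room temperature. Reaction started with cumene hydroperoxide (0.5 mM final) after 30 min compound–GPX4 preincubation; final 200 nM GPX4, 100 nM GR, 1 mM GSH, 0.5 mM NADPH.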

Chain of Glutathione peroxidase 1 (Homo sapiens) (P07203 whole entry, looked up): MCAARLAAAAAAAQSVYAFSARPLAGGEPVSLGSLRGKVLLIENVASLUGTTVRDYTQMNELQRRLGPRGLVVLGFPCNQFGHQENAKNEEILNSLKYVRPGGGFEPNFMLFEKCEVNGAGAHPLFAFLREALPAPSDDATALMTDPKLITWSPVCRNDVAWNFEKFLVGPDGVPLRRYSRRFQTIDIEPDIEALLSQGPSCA
Chain of Phospholipid hydroperoxide glutathione peroxidase GPX4 (Homo sapiens) (P36969 whole entry, looked up): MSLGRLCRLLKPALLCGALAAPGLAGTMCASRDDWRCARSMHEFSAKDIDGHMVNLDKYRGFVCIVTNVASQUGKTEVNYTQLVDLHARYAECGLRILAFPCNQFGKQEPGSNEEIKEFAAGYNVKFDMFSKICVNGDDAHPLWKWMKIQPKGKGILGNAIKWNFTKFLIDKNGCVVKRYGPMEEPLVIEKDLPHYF
Chain of Calcium and integrin-binding protein 1 (Homo sapiens) (Q99828 whole entry, looked up): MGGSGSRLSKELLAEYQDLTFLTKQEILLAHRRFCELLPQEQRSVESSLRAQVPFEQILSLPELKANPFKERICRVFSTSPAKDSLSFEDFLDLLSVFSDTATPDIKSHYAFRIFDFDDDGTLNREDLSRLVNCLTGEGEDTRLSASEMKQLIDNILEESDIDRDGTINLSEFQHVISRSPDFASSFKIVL

CC(=O)O[C@H]1CN2CCC1CC2
inactive: Potency [1] | Potency [2] | Potency [3] | Potency [4] | outcome [5] | Potency [6] | Potency [7] | max response (CRL-7250) -2.3% | max response (HEK293) -3.42% | max response (HaCat) 1.98% | outcome (KB-3-1) | Potency (C33A) | Potency (CASKI) | Potency (Es-2) | Potency (Hek293T) | Potency (OV90) | Potency (PA-1) | Potency (Tov-21-G) | Potency (Tov112D)

CC(=O)O[C@@H]1[C@H]2CC[C@H]3[C@@](C)(O)[C@@H]4C[C@H](O)C(C)(C)[C@@]4(O)[C@H](O)C[C@@]13C[C@@]2(C)O
inactive: Potency [1] | Potency [2] | Potency [3] | Potency [4] | Potency [8] | outcome [5] | Potency [6] | Potency [7] | outcome (CRL-7250) | max response (HEK293) 2% | max response (HaCat) -9.56% | max response (KB-3-1) 2.41% | Potency (C33A) | Potency (CASKI) | Potency (Es-2) | Potency (Hek293T) | Potency (OV90) | Potency (PA-1) | Potency (Tov-21-G) | Potency (Tov112D)

C=CCN1CC[C@]23c4c5ccc(O)c4O[C@H]2[C@@H](O)CC[C@@]3(O)[C@H]1C5
inactive: Potency [2] | Potency [3] | Potency [4] | Potency [8] | outcome [5] | Potency [6] | Potency [7] | max response (CRL-7250) -15.6% | max response (HEK293) -13.2% | max response (HaCat) 3.65% | max response (KB-3-1) 3.34% | Potency (C33A) | Potency (CASKI) | Potency (Es-2) | Potency (Hek293T) | Potency (OV90) | Potency (PA-1) | Potency (Tov-21-G) | Potency (Tov112D)

CN1C2CCC1CC(OC(=O)N1Cc3ccccc3NC1=O)C2 (stereo not given)
inactive: Potency [1] | Potency [2] | Potency [3] | Potency [4] | Potency [8] | Potency [6] | Potency [7] | outcome (CRL-7250) | max response (HEK293) 0.771% | max response (HaCat) 2.89% | max response (KB-3-1) -1.51% | Potency (C33A) | Potency (CASKI) | Potency (Es-2) | Potency (Hek293T) | Potency (OV90) | Potency (PA-1) | Potency (Tov-21-G) | Potency (Tov112D)

CC1=CC2(O)/C=C/C(C)(O)C(O)C(O)/C=C/C(=O)OC23C(=O)NC(CC(C)C)C3C1C (stereo not given)
active: Potency [6] 10.3 µM
inactive: Potency [2] | Potency [3] | Potency [4] | Potency [8] | outcome [5] | Potency [7] | max response (CRL-7250) -1.26% | max response (HEK293) -8.27% | outcome (HaCat) | outcome (KB-3-1) | Potency (C33A) | Potency (CASKI) | Potency (Es-2) | Potency (Hek293T) | Potency (OV90) | Potency (PA-1) | Potency (Tov-21-G) | Potency (Tov112D)

Cc1c(N2C(=O)[C@@H]3[C@H](O)CCN3C2=O)ccc(C#N)c1Cl
inactive: Potency [1] | Potency [2] | Potency [3] | Potency [4] | Potency [8] | outcome [5] | Potency [6] | Potency [7] | max response (CRL-7250) -13.8% | max response (HEK293) -6.16% | outcome (HaCat) | max response (KB-3-1) -9.81% | Potency (C33A) | Potency (CASKI) | Potency (Es-2) | Potency (Hek293T) | Potency (OV90) | Potency (PA-1) | Potency (Tov-21-G) | Potency (Tov112D)

COC(=O)CC1CC2(C(=O)c3c(O)cccc3C2(O)C(=O)OC)C(C)O1 (stereo not given)
inactive: Potency [1] | Potency [2] | Potency [3] | Potency [4] | outcome [5] | Potency [7] | max response (CRL-7250) 2.33% | max response (HEK293) -1.89% | outcome (HaCat) | max response (KB-3-1) 3.88% | Potency (C33A) | Potency (CASKI) | Potency (Es-2) | Potency (Hek293T) | Potency (OV90) | Potency (PA-1) | Potency (Tov-21-G) | Potency (Tov112D)

Cc1cccc(NC(=O)N[C@H]2CN(C)c3ccccc3C(c3ccccc3)=N2)c1
inactive: Potency [1] | Potency [2] | Potency [4] | Potency [8] | outcome [5] | Potency [6] | max response (CRL-7250) -1.7% | max response (HEK293) -2.16% | outcome (HaCat) | max response (KB-3-1) 6.39% | Potency (C33A) | Potency (CASKI) | Potency (Es-2) | Potency (Hek293T) | Potency (OV90) | Potency (PA-1) | Potency (Tov-21-G) | Potency (Tov112D)

O=C1N[C@@H](Cc2ccccc2)CN2CCCC[C@@H]12
inactive: Potency [1] | Potency [2] | Potency [3] | Potency [4] | Potency [8] | outcome [5] | Potency [6] | Potency [7] | max response (CRL-7250) -11.6% | max response (HEK293) -0.0326% | outcome (HaCat) | max response (KB-3-1) 1.17% | Potency (C33A) | Potency (CASKI) | Potency (Es-2) | Potency (Hek293T) | Potency (OV90) | Potency (PA-1) | Potency (Tov-21-G) | Potency (Tov112D)

N#CC(O[C@@H]1O[C@H](CO)[C@@H](O)[C@H](O)[C@H]1O)c1ccccc1 (stereo not given in full)
inactive: Potency [1] | Potency [2] | Potency [3] | Potency [4] | Potency [8] | outcome [5] | Potency [6] | Potency [7] | outcome (CRL-7250) | max response (HEK293) -8.76% | max response (HaCat) -12% | max response (KB-3-1) 0.785% | Potency (C33A) | Potency (CASKI) | Potency (Es-2) | Potency (Hek293T) | Potency (OV90) | Potency (PA-1) | Potency (Tov-21-G) | Potency (Tov112D)

CC(=O)O[C@H]1CC[C@H]2[C@@H]3CC[C@H]4CC(=O)C=C(C)[C@]4(C)[C@H]3CC[C@]12C
active: Potency (HEK293) 23.1 µM
inactive: Potency [1] | Potency [4] | Potency [8] | outcome [5] | Potency [6] | Potency [7] | max response (CRL-7250) -4.94% | outcome (HaCat) | max response (KB-3-1) 7.22% | Potency (C33A) | Potency (CASKI) | Potency (Es-2) | Potency (Hek293T) | Potency (OV90) | Potency (PA-1) | Potency (Tov-21-G) | Potency (Tov112D)
